Data published in PubChem BioAssay AID1159580 (chemical genetic matrix, 2015).
Where “and” joins values, the source holds several entries; their conditions need not be identical. Equal values may be shown once. The campaign covered roughly 5,500 compounds. About 2,000 (36%) were called active. Another 18% or so got no clear call; they are omitted. No stated cut-off is given here; in the data, active means normalized growth mostly below about 0.91 (no sharp cut-off); inconclusive means no clear call, values can overlap the other calls; inactive means mostly above about 0.92. Some of the results follow.

Assay: chemical genetic growth profiling, strain panel (AID 1159580);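 further: tested at 20 µM; growth read once vehicle control cultures reached saturation at 30 °C; 1 = growth at the plate median or of vehicle wells; lower values mean less growth of the strain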
Conditions: S. cerevisiae deletion strains, growth OD

Measured: normalized growth

CC(=O)O[C@H]1C[C@@H](OC(C)=O)C(C)(C)C2CC(=O)[C@]3(C)C(CC[C@@]4(C)[C@H](C(=O)O)OC(=O)C5OC543)[C@]21C (stereo partly specified)
inactive: locus YAL021C, strain ccr4, active compounds read low 0.96 | locus YAL026C, strain drs2, active compounds read low 0.98 | locus YAL030W, strain snc1, active compounds read low 1.02 | locus YBL061C, strain skt5, active compounds read low 0.995 | locus YBR009C, strain hhf1, active compounds read low 0.988 | locus YBR021W, strain FUR4, active compounds read low 1.03 | locus YBR023C, strain chs3, active compounds read low 1.01 | locus YBR171W, strain sec66, active compounds read low 0.984 | locus YBR229C, strain ROT2, active compounds read low 0.964 | locus YBR231C, strain swc5, active compounds read low 0.988 | locus YBR279W, strain paf1, active compounds read low 1.01 | locus YCL011C, strain gbp2, active compounds read low 0.982 | locus YCL016C, strain dcc1, active compounds read low 0.974 | locus YCL029C, strain bik1, active compounds read low 0.979 | locus YCL061C, strain MRC1, active compounds read low 0.987 | locus YCL069W, strain vba3, active compounds read low 0.991 | locus YCR088W, strain abp1, active compounds read low 1 | locus YDL005C, strain med2, active compounds read low 0.966 | locus YDL035C, strain GPR1, active compounds read low 0.977 | locus YDL040C, strain nat1, active compounds read low 0.995 | locus YDL074C, strain BRE1, active compounds read low 1.04 | locus YDL101C, strain DUN1, active compounds read low 0.991 | locus YDL134C, strain PPH21, active compounds read low 1.05 | locus YDL185W, strain tfp1, active compounds read low 0.965 | locus YDL192W, strain arf1, active compounds read low 0.968 | locus YDR001C, strain nth1, active compounds read low 0.994 | locus YDR069C, strain doa4, active compounds read low 0.994 | locus YDR101C, strain arx1, active compounds read low 0.983 | locus YDR137W, strain rgp1, active compounds read low 0.991 | locus YDR159W, strain sac3, active compounds read low 1.03 | locus YDR162C, strain NBP2, active compounds read low 1.01 | locus YDR195W, strain ref2 0.936 | locus YDR297W, strain sur2, active compounds read low 0.993 | locus YDR318W, strain mcm21, active compounds read low 0.987 | locus YDR334W, strain swr1, active compounds read low 0.976 | locus YDR335W, strain msn5, active compounds read low 0.987 | locus YDR388W, active compounds read low 0.989 | locus YDR392W, strain spt3, active compounds read low 1 | locus YDR502C, strain sam2, active compounds read low 1.02 | locus YEL003W, strain gim4, active compounds read low 0.994 | locus YEL037C, strain rad23, active compounds read low 0.995 | locus YEL061C, strain CIN8 (second series), active compounds read low 0.993 | locus YEL061C, strain CIN8, active compounds read low 0.979 | locus YER015W, strain faa2, active compounds read low 0.987 | locus YER016W, strain bim1, active compounds read low 0.987 | locus YER110C, active compounds read low 0.979 | locus YER111C, strain swi4, active compounds read low 0.987 | locus YER155C, strain BEM2 (second series), active compounds read low 0.992 | locus YER155C, strain BEM2, active compounds read low 0.996 | locus YER167W, strain BCK2, active compounds read low 0.988 | locus YFR010W, strain ubp6, active compounds read low 1.02 | locus YGL078C, strain dbp3, active compounds read low 1.02 | locus YGL086W, strain mad1, active compounds read low 1 | locus YGL167C, strain pmr1, active compounds read low 0.993 | locus YGL173C, strain kem1, active compounds read low 0.997 | locus YGL227W, strain vid30, active compounds read low 0.993 | locus YGL240W, strain doc1, active compounds read low 0.974 | locus YGL248W, strain PDE1, active compounds read low 1.01 | locus YGL253W, strain hxk2, active compounds read low 0.988 | locus YGR135W, strain pre9, active compounds read low 1.06 | locus YGR252W, strain gcn5, active compounds read low 1.07 | locus YHR013C, strain ard1, active compounds read low 0.97 | locus YHR027C, strain rpn1, active compounds read low 0.988 | locus YHR030C, strain SLT2, active compounds read low 0.981 and 1.01 | locus YHR079C, strain IRE1 (second series), active compounds read low 0.983 | locus YHR079C, strain IRE1, active compounds read low 1.03 | locus YHR094C, strain hxt1, active compounds read low 0.992 | locus YHR129C, strain ARP1, active compounds read low 0.987 | locus YHR142W, strain chs7, active compounds read low 0.98 | locus YHR200W, strain rpn10, active compounds read low 1.02 | locus YIL066C, strain RNR3, active compounds read low 0.957 | locus YIL073C, strain SPO22, active compounds read low 0.996 | locus YIL125W, strain kgd1, active compounds read low 0.992 | locus YIR030C, strain dcg1, active compounds read low 0.986 | locus YJL092W, strain hpr5, active compounds read low 0.994 | locus YJL095W, strain BCK1 (second series), active compounds read low 0.983 | locus YJL095W, strain BCK1, active compounds read low 1.08 and 1.01 | locus YJL115W, strain asf1, active compounds read low 0.978 | locus YJL129C, strain trk1, active compounds read low 0.987 | locus YJL134W, strain LCB3, active compounds read low 0.978 | locus YJL154C, strain vps35, active compounds read low 0.978 | locus YJL164C, strain tpk1, active compounds read low 1.02 | locus YJL166W, strain qcr8, active compounds read low 0.977 | locus YJL168C, strain set2, active compounds read low 0.996 | locus YJL187C, strain SWE1 (second series), active compounds read low 1.01 | locus YJL187C, strain SWE1, active compounds read low 0.984
